Source: PubChem BioAssay (Broad Institute)
Hits are enriched below; roughly 1.4% of the tested compounds scored in any of these assays.
ARNT TACC3 PPI: disruptors of ARNT/TACC3 protein interaction, primary screen, biochemical, AlphaScreen, single concentration. Transforming acidic coiled-coil-containing protein 3 (Homo sapiens), Q9Y6A5. AID 623870, 2012. AlphaScreen His-ARNT PAS-B/GST-TACC3 binding, luminescence; TACC3 fragment carries E629A point mutation. 0.66% of 390,000 active. inhibition, % at 9.99 µM;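 active means mean inhibition of replicates at least 50% and at least half of replicates each reaching 50%; inconclusive means half or more replicates reach 50% but mean below 50%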;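 further: 0% = complete ARNT plus TACC3 wells and 100% = ARNT alone without TACC3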
PglD DTNB: C. jejuni PglD acetyltransferase inhibitors, primary screen, biochemical, DTNB colorimetric, single point. purified PglD enzyme, DTNB colorimetric CoA detection. inhibition, % at 12.5 µM. 0.098% of 360,000 active. AID 602405, 2012; in the data active means inhibition above about 16%, passing the limit was not always enough; inconclusive means no clear call, values can overlap the other calls
Statin myotox sup: suppressors of statin myotoxicity in C2C12 myotubes, primary screen, cell-based, single point, plate reader | rescue of ATP level, % at 7.49 µM | C2C12 myotubes + simvastatin, ATP luminescence, 48 h; scaled: DMSO 0, geranylgeraniol control 100 | 0.78% of 330,000 active;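 active means mean ATP rescue above about 67%, or every replicate alone reaching that limit, limit read from the data, passing the limit was not always enough; inconclusive means no clear call, values can overlap the other calls; inactive means mean under the limit and some replicate under it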;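 further: myotubes were challenged with 10 µM simvastatin during compound exposure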
F508del corr: F508del CFTR correction, initial screen, CFBE line, single point; CFBE cells, YFP halide quenching; stimulated with forskolin plus potentiator P3; % fluorescence drop versus neutral controls; activity (quench increase), % at 7.58 µM; 0.36% of 350,000 active;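 active means mean added fluorescence quench of at least 8% versus neutral control, with both replicates also reaching 8%; inconclusive means only one of the mean or replicate conditions met; inactive means mean below 8% and not both replicates reaching 8%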;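 further: cells transiently co-express mutant CFTR-F508del with the halide-sensitive YFP; corrector assay measuring rescue of mutant channel to the surface after 24 h compound exposure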
Numbers without * were called inactive; ? = inconclusive; . = no result shown.

SMILES	ARNT TACC3 PPI	PglD DTNB	Statin myotox sup	F508del corr
COc1ccccc1-c1cnc2c(c1)C(=O)N([C@H](C)CO)C[C@@H](C)[C@@H](CN(C)C(=O)c1cccnc1)O2	.	-0.7	1.4	0.5
COCc1cn(CC[C@H]2CC[C@@H](NC(=O)c3ccncc3)[C@H](CO)O2)nn1	-47.3	-1.4	1.9	-1.5
CN(C)CC(=O)N1[C@@H]2c3ccc(C4=CCCC4)c(=O)n3C[C@H]1[C@H](CO)[C@H]2C(=O)NCC1CC1	44.4	1.4	5.9	0.2
CCCNC(=O)N1CC2(C1)CN(C(=O)CC1CC1)[C@H](CO)c1[nH]c3cc(OC)ccc3c12	.	.	.	-0.6
C[C@H](CO)N1C[C@H](C)[C@@H](CN(C)S(=O)(=O)c2cn(C)cn2)OCCCC[C@H](C)Oc2ccc(NC(=O)C3CCCCC3)cc2C1=O	-7.7	2.9	-42.2	-0.5
C[C@H]1CN([C@@H](C)CO)S(=O)(=O)c2ccc(-c3cccc(C#N)c3)cc2O[C@H]1CN(C)C	-1.1	-3.7	-11.1	.
COc1ccc(C(=O)Nc2nnc(C3=COCCO3)o2)cc1OC	37.1*	9.1	.	-0.2
CN1c2ccc(-c3ccc(C#N)cc3)cc2[C@H]2[C@H](CCN2S(=O)(=O)c2cccc(F)c2)[C@H]1CO	-16.4	-1.4	-11.9	15.5*
CC(=O)Nc1ccc(NC(=O)C2CCN(C(=O)c3ccc([N+](=O)[O-])cc3)CC2)cc1	.	.	.	3.3
CN(CC(=O)Nc1cccc(S(=O)(=O)N2CCCC2)c1)CC(=O)Nc1ccc(F)c(F)c1F	.	2.0	7.4	19.4*
C[C@H](CO)N1C[C@H](C)[C@@H](CN(C)Cc2ccc(C(=O)Nc3ccccc3N)cc2)Oc2ccc(N(C)C)cc2CC1=O	45.1*	1.7	-24.7	0.0
C[C@@H]1CN([C@H](C)CO)S(=O)(=O)c2ccc(C#CC3CC3)cc2O[C@H]1CN(C)Cc1ccccn1	1.6	0.3	-83.4	16.7*
O=C(Nc1ccc2nc(-c3cccnc3)[nH]c2c1)C12CC3CC(CC(C3)C1)C2	-2.6	-2.8	75.5*	.
Cc1ccc(C(=O)n2nc(-c3ccco3)nc2N)cc1	.	-0.8	81.3*	.
O=C(Nc1nnc(-c2ccc(F)cc2)o1)c1ccc(S(=O)(=O)N2CCOCC2)cc1	1.8	1.5	-5.3	.
COc1ccc(S(=O)(=O)n2nc(OC(=O)C3CCCCC3)cc2N)cc1	-1.9	-2.7	105.8*	.
Cc1nccn1CC(=O)N/N=C/c1ccccc1O	73.5*	.	6.4	3.2
COc1ccc(N=Cc2c(O)[nH]c3ccccc23)cc1	-4.9	5.2	16.3	.
Oc1ccccc1C=NNC(=S)NN=Cc1ccccc1O	60.7*	4.8	-1.4	6.0
CC(C)c1cc(C(=O)Nc2ccc3c(c2)OCO3)no1	-1.1	-5.3	83.2*	-0.1
COc1cccc(/C=N/NC(=O)C(=O)Nc2ccccc2OC(F)(F)C(F)F)c1O	2.6	.	.	15.0*
COc1cccc(/C=N/NC(=O)CNC(=O)c2ccco2)c1O	35.6*	.	5.6	0.8
CC(C)NC(=O)Nc1cccc2c1O[C@@H](CN(C)Cc1ccc3c(c1)OCO3)[C@H](C)CN([C@H](C)CO)C2=O	.	.	.	1.3
COc1ccc(-c2nc(CN3CCC(C(=O)NC4CCCC4)CC3)c(C)o2)cc1OC	-1.0	-3.5	14.7	3.8
CCSc1nc2sc3c(c2c(=O)n1-c1ccc(OC)cc1)CCN(C)C3	6.6	0.1	100.7*	0.0
SMILES	ARNT TACC3 PPI	PglD DTNB	Statin myotox sup	F508del corr
O=C(CSc1cccc2cccnc12)OCC(=O)c1ccc(Br)cc1	9.7	-7.0	24.7	.
COc1cccc(CN2CC3(CCN(C(C)=O)CC3)c3c(n(C)c4cc(OC)ccc34)[C@H]2CO)c1	.	.	.	0.8
Cc1cccc(NCc2ccc(O)c3ncccc23)c1	-4.1	3.6	-22.0	-3.7
COc1ccccc1C(=O)N1C[C@@H]2[C@H](c3ccccc31)[C@@H](CO)N2C(=O)C1CC1	4.6	2.1	-14.4	0.5
COc1ccc(C(=O)n2nc(-c3ccco3)nc2N)cc1	-1.1	-4.4	-7.3	.
CC(=O)Nc1ccc(S(=O)(=O)NNC(=O)c2cc3c4ccccc4n(C)c3s2)cc1	1.1	1.5	192.9*	.
CCC1=Nc2cc(C(=O)NCc3cccnc3)ccc2Sc2ccc(C)cc21	7.2	.	.	12.2*
COc1ccc(NC(=S)Nc2cccc3cnccc23)cc1	15.0*	-0.5	4.0	.
CC(C)CC#Cc1cnc2c(c1)C(=O)N([C@@H](C)CO)C[C@H](C)[C@@H](CN(C)Cc1ccccn1)O2	9.2	4.3	26.0	-2.8
CO[C@H]1CN(C)C(=O)c2cc(NC(=O)C3CCCCC3)ccc2OC[C@@H](C)N(C)C[C@H]1C	-9.7	3.2	-6.7	0.0
O=C(NCCN1CCOCC1)c1cc(-c2ccc(Br)cc2)on1	-14.1	2.8	1.6	.
CCOC(=O)C1CCN(S(=O)(=O)c2ccc(C(C)=O)cc2)CC1	-5.1	3.7	-1.3	.
O=C(COC(=O)c1cccc(F)c1)Nc1cccc(S(=O)(=O)N2CCOCC2)c1	.	5.0	2.4	-3.4
C[C@@H]1CN([C@H](C)CO)S(=O)(=O)c2ccc(-c3ccc(F)cc3)cc2O[C@H]1CN(C)C(=O)C1CC1	.	.	-54.4	-2.9
Cc1cccc(S(=O)(=O)N2CC[C@@H]3[C@H](CO)N(C)c4ccc(C#Cc5ccc(F)cc5)cc4[C@@H]32)c1	48.0*	-0.3	-152.8	4.1
Cc1ccc(SCc2noc(C(=O)NCC3CCCO3)c2C(=O)O)cc1C (configuration not stated)	-1.2	-3.3	15.0	0.9
O=C(N/N=C/c1ccccc1O)c1cc[n+]([O-])cc1	63.4*	-0.1	5.4	1.0
O=C(C1CCCCC1)N1CCCc2ccccc21	1.2	-2.8	8.7	.
CO[C@H]1CN(C)C(=O)c2cc(NC(C)=O)ccc2OC[C@H](C)N(C(=O)c2ccccc2F)C[C@@H]1C	1.5	0.4	-7.5	-0.5
C[C@@H](NC(=O)C[C@H]1C[C@@H]2c3cc(NC(=O)CN(C)C)ccc3O[C@@H]2[C@@H](CO)O1)c1ccccc1	-3.1	-4.3	2.8	-0.7
c1ccc2c(NCCCN3CCOCC3)c3ccccc3nc2c1	.	.	.	11*
CCOC(=O)C1=C(C)NC(=O)NC1c1cn(-c2ccccc2)nc1-c1cccs1 (configuration not stated)	0.8	2.6	8.4	.
NC(=O)CCc1c[nH]c2ccccc12	-2.0	-6.5	109.1*	.
CN1C(=O)c2cc(NC(=O)C3CCCC3)ccc2OC[C@@H]2O[C@@H](CC(=O)NCCc3ccncc3)CC[C@H]21	.	.	.	0.6
CCOC(=O)c1ccc(NC(=S)N2CCCC(C)C2)cc1 (configuration not stated)	.	-0.2	-9.0	2.5
Cc1sc(NC(=S)NC(=O)CCc2ccccc2)c(C(N)=O)c1C	-4.1	.	-16.6	12.2*
Cc1noc(C)c1S(=O)(=O)Nc1ccc2c(c1)C(=O)N([C@H](C)CO)C[C@@H](C)[C@@H](CN(C)S(C)(=O)=O)O2	-3.2	-3.2	.	0.5
CC(Cc1ccccc1)N/C=C1\CC(=O)NC1=O (configuration not stated)	-5.1	-10.1	79.7*	.
